According to PubChem BioAssay (Tox21):
Inconclusive results are not listed. The source made the active and inactive calls. Unless noted, calls follow the shape of the full dose curve.

How the values were obtained:
[1] = Nuclear factor erythroid 2-related factor 2/antioxidant responsive element (Nrf2/ARE) small molecule agonists: qHTS cell viability counter screen in human keratinocytes (AID 1919968; active = well fitted curve in the direction sought with a large enough effect in the repeat runs; an effect the other way counts as inactive or inconclusive; also: nearly all actives have a fitted effect of over 55% in size; also: potency is read from the fitted curve at half-maximal effect)
How it was run: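 Cells of the KeratinoSens line were plated at 1,500 per well and left for 5 h before compound transfer from DMSO stocks. After a 23 h incubation (37 C, 5% CO2), CellTiter-Fluor was added. Signal was taken as fluorescence intensity 1 h later.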

[2] = Nuclear factor erythroid 2-related factor 2/antioxidant responsive element (Nrf2/ARE) small molecule agonists: luciferase reporter gene qHTS assay in human keratinocytes (AID 1919969); also: nearly all actives have a fitted effect of over 35% in size
[3] = molecular target: Gonadotropin-releasing hormone receptor (Homo sapiens) (UniProt P30968); test: Human gonadotropin-releasing hormone receptor (GnRHR) small molecule agonists, calcium flux assay in GnRHR-HEK293 cells (AID 1920063); also: nearly all actives have a fitted effect of over 35% in size
Sequence of Gonadotropin-releasing hormone receptor (Homo sapiens) (P30968 whole entry, looked up): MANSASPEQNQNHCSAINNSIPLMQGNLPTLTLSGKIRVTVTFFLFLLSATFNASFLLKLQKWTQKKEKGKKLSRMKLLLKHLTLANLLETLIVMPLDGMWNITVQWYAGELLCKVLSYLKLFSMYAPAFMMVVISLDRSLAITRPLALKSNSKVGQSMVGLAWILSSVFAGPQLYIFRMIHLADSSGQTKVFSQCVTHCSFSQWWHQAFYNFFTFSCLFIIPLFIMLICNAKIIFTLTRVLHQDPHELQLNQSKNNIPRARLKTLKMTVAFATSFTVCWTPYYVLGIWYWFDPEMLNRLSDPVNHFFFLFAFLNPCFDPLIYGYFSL
How it was run: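 Compounds dissolved in DMSO are pin-transferred onto dye-loaded GnRHR-HEK293 cells, which were seeded 18 h before at 37 C/5% CO2. Calcium signal is read as fluorescence intensity at 1 s intervals for 3 min.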

[4] = molecular target: KiSS-1 receptor (Homo sapiens) (UniProt Q969F8); test: Human kisspeptin (KISS1R) small molecule agonists, calcium flux assay in KISS1R-HEK293 cells (AID 1920064; active = well fitted curve in the direction sought with a large enough effect in the repeat runs; an effect the other way counts as inactive or inconclusive)
Sequence of KiSS-1 receptor (Homo sapiens) (Q969F8 whole entry, looked up): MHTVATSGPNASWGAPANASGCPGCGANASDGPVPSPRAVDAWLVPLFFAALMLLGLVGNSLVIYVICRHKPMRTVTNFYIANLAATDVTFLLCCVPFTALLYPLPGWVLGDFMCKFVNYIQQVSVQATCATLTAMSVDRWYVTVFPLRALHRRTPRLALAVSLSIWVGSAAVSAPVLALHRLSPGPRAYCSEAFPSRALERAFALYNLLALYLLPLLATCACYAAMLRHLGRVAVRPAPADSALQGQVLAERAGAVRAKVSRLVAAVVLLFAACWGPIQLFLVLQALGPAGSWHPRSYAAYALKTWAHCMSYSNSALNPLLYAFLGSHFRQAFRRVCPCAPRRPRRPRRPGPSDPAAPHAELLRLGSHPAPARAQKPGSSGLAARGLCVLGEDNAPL
How it was run: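 Cell line: HEK293, stable human KISS1R. Dye loading 1 h at 37 C after 18 h culture. Read: kinetic fluorescence, 480/540 nm, 3 min at 1 s intervals.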

[5] = G protein-coupled receptor (GPCR) small molecule agonists, calcium flux assay: HEK293 wild type cell line counter screen (AID 1920065)
How it was run: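 Tox21 10K compounds, 15 concentrations each in triplicate, pin-transferred in DMSO onto dye-loaded cells; kinetic read at 480/540 nm for 3 min, 1 s intervals.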

[6] = p53 small molecule agonists, cell-based qHTS assay with human liver microsomes (AID 1963577);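 also: p53 response element beta-lactamase reporter cells with liver microsomes plus NADPH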
How it was run: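 HLM-supplemented p53RE-bla reporter assay: 16 h compound exposure at 37 C, microsomes and NADPH each 0.5 mg/mL final, read by fluorescence intensity.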

[7] = p53 small molecule agonists, cell-based qHTS assay with rat liver microsomes (AID 1963578)
How it was run: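 Quantitative HTS of the Tox21 10K library: p53RE-bla cells, rat liver microsomes plus NADPH at 0.5 mg/mL final each, 16 h at 37 C, beta-lactamase fluorescence detection.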

[8] = p53 small molecule agonists, cell-based qHTS assay with human liver microsomes: qHTS cell viability counter screen (AID 1963579); also: nearly all actives have a fitted effect of over 45% in size
How it was run: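 Viability of p53RE-bla cells is measured as CellTiter-Glo luminescence following a 16 h, 37 C incubation with compound, liver microsomes from human donors and NADPH.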

[9] = p53 small molecule agonists, cell-based qHTS assay with rat liver microsomes: qHTS cell viability counter screen (AID 1963580); also: nearly all actives have a fitted effect of over 45% in size
How it was run: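 Cytotoxicity counter screen: intracellular ATP measured by CellTiter-Glo luminescence in the same wells as the beta-lactamase reporter read, on HCT-116 p53RE-bla cells exposed 16 h at 37 C to compounds with rat liver microsomes and NADPH, each 0.5 mg/mL final.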

[10] = p53 small molecule agonists, cell-based qHTS assay: qHTS cell viability counter screen (AID 1963581); also: nearly all actives have a fitted effect of over 45% in size
How it was run: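 ATP content measured by luminescence in HCT-116 p53RE-bla cells treated 16 h at 37 C, same wells as the reporter screen.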

[11] = p53 small molecule agonists, cell-based qHTS assay (AID 1963582; active = well fitted activation curve with a large enough effect in the signal ratio in the repeat runs, not every such curve was filed as active; the % refers to the signal ratio)
How it was run: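 16 h compound exposure (37 C) of p53 response element–bla cells, preceded by 5 h recovery at 37 C/5% CO2; read-out via LiveBLAzer B/G FRET substrate, 2 h RT, fluorescence intensity.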

[12] = cAMP Responsive Elements (CRE) small molecule agonists, cell-based qHTS assay (AID 1963590)
How it was run: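 HEK 293T cells stably bearing CRE-bla were plated at 2,000 cells per well and rested 18 h. Compounds, positive controls or DMSO were added for 3 h at 37 C. LiveBLAzer B/G substrate was then loaded for 2 h at room temperature.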

[13] = cAMP Responsive Elements (CRE) small molecule antagonists, cell-based qHTS assay (AID 1963591; active = well fitted inhibition curve with a large enough effect in the signal ratio in the repeat runs, not every such curve was filed as active; the % refers to the signal ratio)
How it was run: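 First, CRE-bla HEK293T cells settled 18 h at 37 C. Next, compound and 0.25 uM final NKH477 were applied for 3 h. Last, LiveBLAzer B/G substrate was loaded for 2 h at room temperature.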

[14] = molecular target: Beta-2 adrenergic receptor (Homo sapiens) (UniProt P07550); test: Adrenergic beta2 receptor (ADRB2) small molecule agonists, cell-based qHTS assay (AID 1963593);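 also: CHO cells stably overexpressing human ADRB2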
Sequence of Beta-2 adrenergic receptor (Homo sapiens) (P07550 whole entry, looked up): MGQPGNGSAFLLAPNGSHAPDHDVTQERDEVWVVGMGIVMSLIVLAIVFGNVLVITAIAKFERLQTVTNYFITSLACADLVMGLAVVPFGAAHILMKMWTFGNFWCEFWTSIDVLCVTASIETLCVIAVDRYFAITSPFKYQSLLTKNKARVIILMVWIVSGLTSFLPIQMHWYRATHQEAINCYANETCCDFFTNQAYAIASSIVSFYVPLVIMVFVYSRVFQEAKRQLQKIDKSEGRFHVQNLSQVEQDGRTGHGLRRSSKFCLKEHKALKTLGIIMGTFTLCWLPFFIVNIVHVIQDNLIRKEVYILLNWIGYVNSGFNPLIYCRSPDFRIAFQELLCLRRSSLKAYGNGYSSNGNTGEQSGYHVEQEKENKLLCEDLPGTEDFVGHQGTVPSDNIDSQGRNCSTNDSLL
How it was run: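 CHO cells stably over-expressing ADRB2 were plated overnight at 37C, then dosed with compounds plus a stimulation mix containing 100uM IBMX and 25uM Ro-20-1724 for 0.5hr at room temperature. cAMP was measured by HTRF competition, 1hr.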

[15] = molecular target: D(2) dopamine receptor (Homo sapiens) (UniProt P14416); test: Dopamine D2 receptor (DRD2) small molecule agonists, cell-based qHTS assay (AID 1963594); also: nearly all actives have a fitted effect of over 35% in size
Sequence of D(2) dopamine receptor (Homo sapiens) (P14416 whole entry, looked up): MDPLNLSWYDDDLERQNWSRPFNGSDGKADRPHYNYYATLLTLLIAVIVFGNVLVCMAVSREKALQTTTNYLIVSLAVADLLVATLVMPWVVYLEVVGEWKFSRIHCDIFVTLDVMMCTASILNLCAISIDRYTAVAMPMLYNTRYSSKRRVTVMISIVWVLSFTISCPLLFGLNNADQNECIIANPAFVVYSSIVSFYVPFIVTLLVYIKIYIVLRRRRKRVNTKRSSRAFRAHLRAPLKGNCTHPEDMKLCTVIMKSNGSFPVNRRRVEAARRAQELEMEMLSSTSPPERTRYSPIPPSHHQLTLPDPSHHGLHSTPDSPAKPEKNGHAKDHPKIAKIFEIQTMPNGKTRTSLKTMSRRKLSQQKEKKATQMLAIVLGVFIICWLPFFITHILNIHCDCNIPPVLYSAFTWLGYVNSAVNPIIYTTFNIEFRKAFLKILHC
How it was run: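 HEK293 cells stably expressing human DRD2, pre-treated with PDE inhibitor Ro20-1724 (0.1 mM final) and compound 10 min at room temperature, then stimulated with NKH477 (200nM […]) for 30 min. cAMP read by HTRF (665/620 nm).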

[16] = molecular target: D(2) dopamine receptor (Homo sapiens) (UniProt P14416); test: Dopamine D2 receptor (DRD2) small molecule antagonists, cell-based qHTS assay (AID 1963595; active = well fitted inhibition curve with a large enough effect in the signal ratio in the repeat runs, with a control signal flat; the % refers to the signal ratio)
How it was run: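 In this cell-based antagonist screen, compounds act for 10 min at room temperature before a 30 min challenge with 12 nM quinpirole and 200 nM NKH477. cAMP is quantified by HTRF competition in DRD2-HEK293 cells containing 0.1 mM Ro20-1724.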

[17] = molecular target: Beta-2 adrenergic receptor (Homo sapiens) (UniProt P07550); test: Adrenergic beta2 receptor (ADRB2) small molecule antagonists, cell-based qHTS assay (AID 1963592); also: series mostly up to about 92 µM; nearly all actives have a fitted effect of over 50% in size
How it was run: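 Assay format: CHO-ADRB2 cells, 18-20hr seeding at 37C/5% CO2, then compound plus 1nM isoproterenol agonist mix for 0.5hr RT. Homogeneous time-resolved fluorescence cAMP detection after 1hr, expressed as 665/615 nm ratio.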
% is scaled to controls: 0 for no effect and ±100 for the full control effect.

CCOC(=O)OC(C)OC1=C(C(=O)Nc2ccccn2)N(C)S(=O)(=O)c2ccccc21 (stereo not drawn)
inactive: Potency [1] | Potency [2] | Potency [3] | outcome [4] | outcome [5] | Potency [6] | Potency [7] | Potency [8] | Potency [9] | Potency [10] | Potency [11] | Potency [12] | Potency [13] | Potency [14] | Potency [15] | Potency [16]

C[C@H](CCC(=O)O)[C@H]1CC[C@H]2[C@@H]3[C@H](O)C[C@@H]4C[C@H](O)CC[C@]4(C)[C@H]3C[C@H](O)[C@]12C
inactive: Potency [1] | Potency [2] | Potency [3] | outcome [4] | outcome [5] | Potency [6] | Potency [7] | Potency [8] | Potency [9] | Potency [10] | Potency [11] | Potency [12] | Potency [13] | Potency [17] | Potency [16]

C1CCN2C[C@@H]3C[C@@H](CN4CCCC[C@@H]34)[C@H]2C1
inactive: Potency [1] | Potency [2] | Potency [3] | outcome [4] | outcome [5] | Potency [6] | Potency [7] | Potency [8] | Potency [9] | Potency [10] | Potency [11] | Potency [12] | Potency [17] | Potency [15] | Potency [16]

C[N+](C)(C)CCOC(=O)CCC(=O)OCC[N+](C)(C)C
inactive: Potency [1] | Potency [2] | Potency [3] | outcome [4] | outcome [5] | Potency [6] | Potency [7] | Potency [8] | Potency [9] | Potency [10] | Potency [11] | Potency [12] | Potency [13] | Potency [17] | Potency [16]

Clc1ccc2c(c1)CCc1cccnc1C2=C1CCNCC1
inactive: Potency [2] | Potency [3] | outcome [4] | outcome [5] | Potency [6] | Potency [7] | Potency [8] | Potency [9] | Potency [10] | Potency [11] | Potency [12] | Potency [17] | Potency [15] | Potency [16]
active: Potency [1] 29.8 µM

C[n+]1ccccc1/C=N/O
inactive: Potency [1] | Potency [2] | Potency [3] | outcome [4] | outcome [5] | Potency [6] | Potency [7] | Potency [8] | Potency [9] | Potency [10] | Potency [11] | Potency [12] | Potency [17] | Potency [15] | Potency [16]

CN1C(=O)OC(C)(C)C1=O
inactive: Potency [1] | Potency [2] | Potency [3] | outcome [4] | outcome [5] | Potency [6] | Potency [7] | Potency [8] | Potency [9] | Potency [10] | Potency [11] | Potency [12] | Potency [17] | Potency [16]

CCCN1C[C@H](CSC)C[C@@H]2c3cccc4[nH]cc(c34)C[C@H]21
inactive: Potency [1] | Potency [2] | Potency [3] | outcome [4] | outcome [5] | Potency [6] | Potency [7] | Potency [8] | Potency [9] | Potency [10] | Potency [11] | Potency [16]

NCC(=O)O
inactive: activity change, negative = cytotoxicity [1] -4.41% [at 19 µM] | activity, positive = activation [2] -0.375% [at 19 µM] | activity change [3] 1.37% [at 11.8 µM, hits give high values] | activation [4] -0.57% [at 15.8 µM] | activation [5] -1.52% [at 11.8 µM] | activation [6] 0.573% [at 13.5 µM] | activation [7] 1.19% [at 13.6 µM] | activity change, negative = cytotoxicity [8] -11.7% [at 13.5 µM] | activity change, negative = cytotoxicity [9] -0.16% [at 13.5 µM] | activity change, negative = cytotoxicity [10] -0.356% [at 13.5 µM] | activation [11] 0.144% [at 13.5 µM] | activity change, negative = inhibition [13] 4.57% [at 18.9 µM] | activity change, negative = inhibition [17] -10.5% [at 19 µM] | Potency [14] | activation [15] 4.26% [at 19 µM] | activity change, negative = inhibition [16] -7.27% [at 18.9 µM]
